Experimental data: PubChem BioAssay (EPA / NIEHS)
Active and inactive are the calls of the source. How the source made its calls: active means hit-call score of the fitted dose curve at least 0.9, where 1 is the maximum; inactive means score below 0.9.

Read-out: Collagen III, COL3A1 (gene 1281)
Assay: BSK_hDFCGF_CollagenIII: BioMAP Diversity Plus: hDFCGF Assay for Collagen III Biomarker Activity (AID 2283056)
Details: primary human foreskin fibroblasts; actives raise or lower the signal
Method in brief: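 hDFCGF primary human dermal fibroblasts; 24 h chemical exposure; collagen III by ELISA; bidirectional curve fit vs DMSO baseline (gain or loss of signal).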

Row | SMILES | outcome | AC50
1 | CN(c1nccc(=O)[nH]1)C1CCN(c2nc3ccccc3n2Cc2ccc(F)cc2)CC1 | inactive | 
2 | CCCCCCCCCCCCCCCC(=O)OC/C=C(C)/C=C/C=C(C)/C=C/C1=C(C)CCCC1(C)C |  | 3.97 µM (active)
3 | CC(=O)c1c(C)c([N+](=O)[O-])c(C(C)(C)C)c([N+](=O)[O-])c1C | inactive | 
4 | CC(=O)C1(C)CC2=C(CCCC2(C)C)CC1C (centres undefined) |  | 10.5 µM (active)
5 | Oc1c(Cl)cc(Cl)c(Cl)c1Cc1c(O)c(Cl)cc(Cl)c1Cl |  | 4.93 µM (active)
6 | CCN(CC)C(=O)N(CC)CC | inactive | 
7 | CC1(C)C2=CCCC(C)(C)[C@]23CC[C@H]1C3 |  | 20 µM (active)
8 | COc1ccc(CCN2CCC(Nc3nc4ccccc4n3Cc3ccc(F)cc3)CC2)cc1 |  | 5 µM (active)
9 | COc1ccc(OC)c(N=Nc2c(O)ccc3ccccc23)c1 |  | 1.92 µM (active)
10 | CC(C)(C)CC(C)(C)c1ccc(OCCOCC[N+](C)(C)Cc2ccccc2)cc1 |  | 2.22 µM (active)
11 | O=C1OC2(c3ccccc31)c1ccc(O)c(Br)c1Oc1c2ccc(O)c1Br | inactive | 
12 | c1ccc2cc(Nc3ccc(Nc4ccc5ccccc5c4)cc3)ccc2c1 | inactive | 
13 | C1=CC2C3C=CC(C3)C2C1 (centres undefined) | inactive | 
14 | O=C1c2ccccc2C(=O)c2c(O)ccc(O)c21 | inactive | 
15 | C=CC(C)(O)CCC=C(C)C (centres undefined) | inactive | 
16 | C=C(C)C(=O)OCCOCCOCCOCCOC(=O)C(=C)C | inactive | 
17 | CS(=O)(=O)OCCCCOS(C)(=O)=O | inactive | 
18 | CCCCN(CCCC)C(=O)N(CCCC)CCCC |  | 7.43 µM (active)
19 | Cc1cc(CCC(=O)OCCOCCOCCOC(=O)CCc2cc(C)c(O)c(C(C)(C)C)c2)cc(C(C)(C)C)c1O |  | 23.1 µM (active)
20 | CC(CN=Cc1ccccc1O)N=Cc1ccccc1O (centres undefined) | inactive | 
21 | C=C(C)C(=O)OCC(CC)(COC(=O)C(=C)C)COC(=O)C(=C)C | inactive | 
22 | CS(=O)(=O)c1ccc(C2=C(c3ccccc3)C(=O)OC2)cc1 | inactive | 
23 | CCC(C)c1cc([N+](=O)[O-])cc([N+](=O)[O-])c1OC(=O)OC(C)C (centres undefined) |  | 6.86 µM (active)

Read-out: Epidermal growth factor receptor (EGFR), EGFR (gene 1956)
Assay: BSK_hDFCGF_EGFR: BioMAP Diversity Plus: hDFCGF Assay for Epidermal growth factor receptor (EGFR) Biomarker Activity (AID 2283057)
Details: primary human foreskin fibroblasts; actives raise or lower the signal
Method in brief: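 ELISA readout of EGFR on human dermal fibroblasts (primary foreskin cells), 24 h post-dosing; bidirectional curve fit vs DMSO baseline, gain or loss of signal scored.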

Row | SMILES | outcome | AC50
24 | CN(c1nccc(=O)[nH]1)C1CCN(c2nc3ccccc3n2Cc2ccc(F)cc2)CC1 | inactive | 
25 | CCCCCCCCCCCCCCCC(=O)OC/C=C(C)/C=C/C=C(C)/C=C/C1=C(C)CCCC1(C)C | inactive | 
26 | CC(=O)c1c(C)c([N+](=O)[O-])c(C(C)(C)C)c([N+](=O)[O-])c1C | inactive | 
27 | CC(=O)C1(C)CC2=C(CCCC2(C)C)CC1C (centres undefined) |  | 6.8 µM (active)
28 | Oc1c(Cl)cc(Cl)c(Cl)c1Cc1c(O)c(Cl)cc(Cl)c1Cl | inactive | 
29 | CCN(CC)C(=O)N(CC)CC | inactive | 
30 | CC1(C)C2=CCCC(C)(C)[C@]23CC[C@H]1C3 | inactive | 
31 | COc1ccc(CCN2CCC(Nc3nc4ccccc4n3Cc3ccc(F)cc3)CC2)cc1 | inactive | 
32 | COc1ccc(OC)c(N=Nc2c(O)ccc3ccccc23)c1 | inactive | 
33 | CC(C)(C)CC(C)(C)c1ccc(OCCOCC[N+](C)(C)Cc2ccccc2)cc1 | inactive | 
34 | O=C1OC2(c3ccccc31)c1ccc(O)c(Br)c1Oc1c2ccc(O)c1Br | inactive | 
35 | c1ccc2cc(Nc3ccc(Nc4ccc5ccccc5c4)cc3)ccc2c1 | inactive | 
36 | C1=CC2C3C=CC(C3)C2C1 (centres undefined) | inactive | 
37 | O=C1c2ccccc2C(=O)c2c(O)ccc(O)c21 | inactive | 
38 | C=CC(C)(O)CCC=C(C)C (centres undefined) | inactive | 
39 | C=C(C)C(=O)OCCOCCOCCOCCOC(=O)C(=C)C | inactive | 
40 | CS(=O)(=O)OCCCCOS(C)(=O)=O | inactive | 
41 | CCCCN(CCCC)C(=O)N(CCCC)CCCC | inactive | 
42 | Cc1cc(CCC(=O)OCCOCCOCCOC(=O)CCc2cc(C)c(O)c(C(C)(C)C)c2)cc(C(C)(C)C)c1O | inactive | 
43 | CC(CN=Cc1ccccc1O)N=Cc1ccccc1O (centres undefined) | inactive | 
44 | C=C(C)C(=O)OCC(CC)(COC(=O)C(=C)C)COC(=O)C(=C)C |  | 31.7 µM (active)
45 | CS(=O)(=O)c1ccc(C2=C(c3ccccc3)C(=O)OC2)cc1 | inactive | 
46 | CCC(C)c1cc([N+](=O)[O-])cc([N+](=O)[O-])c1OC(=O)OC(C)C (centres undefined) | inactive | 

Read-out: not listed separately
Assay: BSK_hDFCGF_Proliferation: Cell Proliferation Assessment in the BioMAP Diversity Plus: hDFCGF Assay (AID 2283059);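 further: curves fitted for both rise and fall of signal versus DMSO baseline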
Details: primary human foreskin fibroblasts
Method in brief: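 Sub-confluent human foreskin fibroblast cultures receive test chemical […]. Relative cell number is quantified by sulforhodamine B staining (0.1%, after 10% TCA fixation) at 560 nm, with bidirectional fitting referenced to DMSO.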

Row | SMILES | outcome | AC50
47 | CN(c1nccc(=O)[nH]1)C1CCN(c2nc3ccccc3n2Cc2ccc(F)cc2)CC1 | inactive | 
48 | CCCCCCCCCCCCCCCC(=O)OC/C=C(C)/C=C/C=C(C)/C=C/C1=C(C)CCCC1(C)C |  | 27.7 µM (active)
49 | CC(=O)c1c(C)c([N+](=O)[O-])c(C(C)(C)C)c([N+](=O)[O-])c1C | inactive | 
50 | CC(=O)C1(C)CC2=C(CCCC2(C)C)CC1C (centres undefined) |  | 10.6 µM (active)
51 | Oc1c(Cl)cc(Cl)c(Cl)c1Cc1c(O)c(Cl)cc(Cl)c1Cl |  | 0.113 µM (active)
52 | CCN(CC)C(=O)N(CC)CC | inactive | 
53 | CC1(C)C2=CCCC(C)(C)[C@]23CC[C@H]1C3 |  | 8.84 µM (active)
54 | COc1ccc(CCN2CCC(Nc3nc4ccccc4n3Cc3ccc(F)cc3)CC2)cc1 |  | 5.42 µM (active)
55 | COc1ccc(OC)c(N=Nc2c(O)ccc3ccccc23)c1 |  | 10.2 µM (active)
56 | CC(C)(C)CC(C)(C)c1ccc(OCCOCC[N+](C)(C)Cc2ccccc2)cc1 |  | 0.496 µM (active)
57 | O=C1OC2(c3ccccc31)c1ccc(O)c(Br)c1Oc1c2ccc(O)c1Br |  | 20 µM (active)
58 | c1ccc2cc(Nc3ccc(Nc4ccc5ccccc5c4)cc3)ccc2c1 | inactive | 
59 | C1=CC2C3C=CC(C3)C2C1 (centres undefined) | inactive | 
60 | O=C1c2ccccc2C(=O)c2c(O)ccc(O)c21 |  | 3.14 µM (active)
61 | C=CC(C)(O)CCC=C(C)C (centres undefined) | inactive | 
62 | C=C(C)C(=O)OCCOCCOCCOCCOC(=O)C(=C)C | inactive | 
63 | CS(=O)(=O)OCCCCOS(C)(=O)=O | inactive | 
64 | CCCCN(CCCC)C(=O)N(CCCC)CCCC |  | 3.96 µM (active)
65 | Cc1cc(CCC(=O)OCCOCCOCCOC(=O)CCc2cc(C)c(O)c(C(C)(C)C)c2)cc(C(C)(C)C)c1O |  | 22.8 µM (active)
66 | CC(CN=Cc1ccccc1O)N=Cc1ccccc1O (centres undefined) | inactive | 
67 | C=C(C)C(=O)OCC(CC)(COC(=O)C(=C)C)COC(=O)C(=C)C |  | 26.5 µM (active)
68 | CS(=O)(=O)c1ccc(C2=C(c3ccccc3)C(=O)OC2)cc1 | inactive | 
69 | CCC(C)c1cc([N+](=O)[O-])cc([N+](=O)[O-])c1OC(=O)OC(C)C (centres undefined) |  | 4.37 µM (active)
